Ten sequences from PMC8384837, “Expanding the binding specificity for RNA recognition by a PUF domain” can be followed below.

Common to all, as to assay: yeast three-hybrid, YBZ-1, SC-Leu-His + 0.5 mM 3-AT, 4 days
What all share (settings): tags: N-Gal4 AD-HA kept; label: inside an RPR1-promoter hybrid RNA with tandem MS2 sites; ssRNA

In assay [1] the target is PUM1 PUF domain R8-KRW (Homo sapiens, UniProt Q14671 828-1176, N1122K;Y1123R;Q1126W). The method, boiled down: (§1)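 Matching RNA elements and Pumilio-1 PUF domain libraries, randomized at the three base-contacting residues of every repeat, were co-expressed from a centromeric plasmid in strain YBZ-1 (LexA–MS2 coat fusion, HIS3 reporter). The repeat regions were PCR-amplified and Illumina-sequenced from cells grown four days on SC-Leu (input) or SC-Leu-His + 0.5 mM 3-AT (selection). The interaction score is the log change in variant frequency from input to selection. It is computed in log2, with a pseudocount of 1 for absent variants.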

In assay [2] the target is PUM1 PUF domain R4-CNS (Homo sapiens, UniProt Q14671 828-1176, N971C;H972N;Q975S). The method, boiled down:
as §1

In assay [3] the target is PUM1 PUF domain R4-RMA (Homo sapiens, UniProt Q14671 828-1176, N971R;H972M;Q975A). The method, boiled down: as §1
For assay [4], the target named is PUM1 PUF domain R5-RRW (Homo sapiens, UniProt Q14671 828-1176, C1007R;Q1011W). The method, boiled down:
as §1

In assay [5] the target is PUM1 PUF domain R2-LYL (Homo sapiens, UniProt Q14671 828-1176, N899L;Q903L). The method, boiled down: as §1
For assay [6], the target named is PUM1 PUF domain R5-KNA (Homo sapiens, UniProt Q14671 828-1176, C1007K;R1008N;Q1011A). The method, boiled down:
as §1

Assay [7] has as its target PUM1 PUF domain R3-RPH (Homo sapiens, UniProt Q14671 828-1176, C935R;R936P;Q939H). The method, boiled down: as §1
For assay [8], the target named is PUM1 PUF domain R3-RVT (Homo sapiens, UniProt Q14671 828-1176, C935R;R936V;Q939T). In short, it runs like this:
as §1

For assay [9], the target named is PUM1 PUF domain R7-RVC (Homo sapiens, UniProt Q14671 828-1176, S1079R;N1080V;E1083C). The method, boiled down: as §1
Assay [10] has as its target PUM1 PUF domain R7-GRL (Homo sapiens, UniProt Q14671 828-1176, S1079G;N1080R;E1083L). The method, boiled down:
as §1

Chain of PUM1 PUF domain R5-RRW (Q14671 828-1176 C1007R/Q1011W): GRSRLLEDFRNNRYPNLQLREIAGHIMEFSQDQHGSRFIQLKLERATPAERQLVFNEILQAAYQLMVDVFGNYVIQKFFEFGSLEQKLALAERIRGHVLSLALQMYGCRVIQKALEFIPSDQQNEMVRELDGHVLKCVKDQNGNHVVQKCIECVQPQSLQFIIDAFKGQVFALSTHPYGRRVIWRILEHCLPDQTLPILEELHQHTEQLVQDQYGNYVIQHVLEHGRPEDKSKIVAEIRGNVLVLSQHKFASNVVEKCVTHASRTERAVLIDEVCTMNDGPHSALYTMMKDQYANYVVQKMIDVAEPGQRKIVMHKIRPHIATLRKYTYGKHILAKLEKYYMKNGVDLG
Chain of PUM1 PUF domain R4-CNS (Q14671 828-1176 N971C/H972N/Q975S): as the sequence (Q14671 828-1176 C1007R/Q1011W) above, with N144C, H145N, Q148S, R180C, W184Q counted along it
Chain of PUM1 PUF domain R8-KRW (Q14671 828-1176 N1122K/Y1123R/Q1126W): as the sequence (Q14671 828-1176 C1007R/Q1011W) above, with R180C, W184Q, N295K, Y296R, Q299W counted along it
Chain of PUM1 PUF domain R3-RPH (Q14671 828-1176 C935R/R936P/Q939H): as the sequence (Q14671 828-1176 C1007R/Q1011W) above, with C108R, R109P, Q112H, R180C, W184Q counted along it
Chain of PUM1 PUF domain R2-LYL (Q14671 828-1176 N899L/Q903L): as the sequence (Q14671 828-1176 C1007R/Q1011W) above, with N72L, Q76L, R180C, W184Q counted along it
Chain of PUM1 PUF domain R7-RVC (Q14671 828-1176 S1079R/N1080V/E1083C): as the sequence (Q14671 828-1176 C1007R/Q1011W) above, with R180C, W184Q, S252R, N253V, E256C counted along it
Chain of PUM1 PUF domain R5-KNA (Q14671 828-1176 C1007K/R1008N/Q1011A): as the sequence (Q14671 828-1176 C1007R/Q1011W) above, with R180K, R181N, W184A counted along it
Chain of PUM1 PUF domain R3-RVT (Q14671 828-1176 C935R/R936V/Q939T): as the sequence (Q14671 828-1176 C1007R/Q1011W) above, with C108R, R109V, Q112T, R180C, W184Q counted along it
Chain of PUM1 PUF domain R4-RMA (Q14671 828-1176 N971R/H972M/Q975A): as the sequence (Q14671 828-1176 C1007R/Q1011W) above, with N144R, H145M, Q148A, R180C, W184Q counted along it
Chain of PUM1 PUF domain R7-GRL (Q14671 828-1176 S1079G/N1080R/E1083L): as the sequence (Q14671 828-1176 C1007R/Q1011W) above, with R180C, W184Q, S252G, N253R, E256L counted along it

For “GGCUAGAACUAGUGGAUCCCCCGGCGCCCGGCGGCUCGAGCCCGGGUAAGCGUAAAUAGUCUGCAUGCCGCCGGGCGCCAUGCCUGCAGGUCGACUCUAGAAAACAUG”, in [1], the binding signal was 3.21 log2 enrichment (interaction score). On to “GGCUAGAACUAGUGGAUCCCCCGGCGCCCGGCGGCUCGAGCCCGGGUAAGUGUACAUAGUCUGCAUGCCGCCGGGCGCCAUGCCUGCAGGUCGACUCUAGAAAACAUG”, for which, in assay [2], the binding signal is 2.9 log2 enrichment (interaction score).

As to “GGCUAGAACUAGUGGAUCCCCCGGCGCCCGGCGGCUCGAGCCCGGGUAAGUGUAAAUAGUCUGCAUGCCGCCGGGCGCCAUGCCUGCAGGUCGACUCUAGAAAACAUG”, the binding signal in [3] is 4.05 log2 enrichment (interaction score); in assay [2] it was 0.73 log2 enrichment (interaction score); in assay [1], 1.73 log2 enrichment (interaction score); in assay [4] it was 0.79 log2 enrichment (interaction score). Take “GGCUAGAACUAGUGGAUCCCCCGGCGCCCGGCGGCUCGAGCCCGGGUAAGUGUAUAUAGUCUGCAUGCCGCCGGGCGCCAUGCCUGCAGGUCGACUCUAGAAAACAUG”: the binding signal in assay [2] is 3.64 log2 enrichment (interaction score).

As for “GGCUAGAACUAGUGGAUCCCCCGGCGCCCGGCGGCUCGAGCCCGGGUAAGUGUUAAUAGUCUGCAUGCCGCCGGGCGCCAUGCCUGCAGGUCGACUCUAGAAAACAUG”, the binding signal in [4] is 3.67 log2 enrichment (interaction score).

Consider “GGCUAGAACUAGUGGAUCCCCCGGCGCCCGGCGGCUCGAGCCCGGGUAAGUGUAAAAAGUCUGCAUGCCGCCGGGCGCCAUGCCUGCAGGUCGACUCUAGAAAACAUG”, for which the binding signal in assay [5] is 3.33 log2 enrichment (interaction score). Regarding “GGCUAGAACUAGUGGAUCCCCCGGCGCCCGGCGGCUCGAGCCCGGGUAAGUGUCAAUAGUCUGCAUGCCGCCGGGCGCCAUGCCUGCAGGUCGACUCUAGAAAACAUG”, the binding signal in assay [6] is 2.79 log2 enrichment (interaction score); in assay [4], 3.43 log2 enrichment (interaction score).

For “GGCUAGAACUAGUGGAUCCCCCGGCGCCCGGCGGCUCGAGCCCGGGUAAGUGUAAUUAGUCUGCAUGCCGCCGGGCGCCAUGCCUGCAGGUCGACUCUAGAAAACAUG”, the results for the binding signal in assay [7] and in assay [8] were 3.26 log2 enrichment (interaction score) and 2.47 log2 enrichment (interaction score), respectively. Take “GGCUAGAACUAGUGGAUCCCCCGGCGCCCGGCGGCUCGAGCCCGGGUAAGUUUAAAUAGUCUGCAUGCCGCCGGGCGCCAUGCCUGCAGGUCGACUCUAGAAAACAUG”: the binding signal in assay [9] was 2.88 log2 enrichment (interaction score); in [10] it was 2.75 log2 enrichment (interaction score). Consider “GGCUAGAACUAGUGGAUCCCCCGGCGCCCGGCGGCUCGAGCCCGGGUAAGUGUGAAUAGUCUGCAUGCCGCCGGGCGCCAUGCCUGCAGGUCGACUCUAGAAAACAUG”, for which the binding signal in [4] is 0.3 log2 enrichment (interaction score).
